The values below come from PubChem BioAssay (NCI).

This is part of a sample that, as a whole, favours compounds with a hit. Of some 83,000 tested, about 20% had one in any assay.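 Cells were grown in 96-well plates and exposed to the test compound at a single concentration for 48 hours; results are reported as percent growth, with values below 10 considered active.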 The source made the active and inactive calls.

This experiment concerns NCI-H23 lung. Put plainly: NCI-60 one-dose screen, 48 h (100 = growth as untreated, 0 = no growth, -100 = all killed). The conditions noted are these: 10 µM.
Turning to `O=c1oc2ccc(-c3ccc(F)cc3F)cc2c(=O)n1-c1ccc(F)c(Cl)c1`, the growth was -49.8% (active). For the compound `O=C(c1ccc(O)cc1)C1[C@H](c2ccccc2Br)[C@@H](c2ccccc2)NC12C(=O)Nc1ccc(Br)cc12` (stereo partly drawn), the growth is 46.4% (inactive). Consider `O=C(Nc1cccc(-c2cn(-c3ccc4oc(=O)ccc4c3)nn2)c1)Nc1cc(C(F)(F)F)cc(C(F)(F)F)c1`, for which the growth was 4.21% (active). With `O=C1N/C(=N\c2nccs2)S/C1=C\c1cccs1`, the growth was 38.1% (inactive). With `COc1ccc2[nH]c(O)c(N=NC(=O)COc3ccc(NC(=O)Nc4ccc(Cl)cc4)cc3)c2c1`, the growth is -40.4% (active). For `COc1ccc(OC)c(-c2cc(-c3c[nH]c4ccccc34)nc(N)c2C#N)c1`, the growth was -9.65% (active). For `N#Cc1ccc(-c2nn(-c3ccc(C(=O)O)cc3)cc2CNc2ccc(Oc3ccccc3)cc2)cc1` the value was 12% (inactive); for `N#Cc1ccc(-c2nn(-c3ccc(C(=O)O)cc3)cc2CNc2cc(Cl)cc(C(F)(F)F)c2)cc1`, -12.8% (active); for `CO[C@@H]1CSS[C@H]1Cn1nc(-c2ccc(Oc3ccccc3)cc2)c2c(N)ncnc21`, 63.5% (inactive). Take `Cc1ccn2c(C(=O)c3ccc(Br)cc3)cc(-c3cc(-c4ccc(N(C)C)cc4)c(C#N)c(N)n3)c2c1`: the growth was 27.6% (inactive). Regarding `O=c1c2ccccc2nc(COc2ccccc2)n1/N=C/c1ccc(F)cc1`, the growth was 85.6% (inactive). For the compound `Nc1nc(Nc2ccc(Cl)cc2)nn1Cc1cccc(Br)c1`, the growth is 31.7% (inactive). In the case of `CC(C)CCSc1nc(NC2CC2)c(C#N)c(-c2ccc(C(C)C)cc2)n1`, the growth was 101% (inactive).
